In PubChem BioAssay AID1006 (Sanford-Burnham Center for Chemical Genomics, 2008) one finds inhibition data, which are given here for 102 compounds.

The inhibition is the relative decrease from the control value, in per cent.

Each structure is given as a SMILES string. Among all 200,000 compounds or so, about 3,000 (1.5%) were called active. Shown is part of a subset that was picked to be rich in actives. Values without a mark were called inactive.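 Rule for the calls: active = inhibition above about 50% when tested at 10 µM (limit read from the data); inactive = the rest.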

Chain of Luciferin 4-monooxygenase (Photinus pyralis) (P08659 whole entry, looked up): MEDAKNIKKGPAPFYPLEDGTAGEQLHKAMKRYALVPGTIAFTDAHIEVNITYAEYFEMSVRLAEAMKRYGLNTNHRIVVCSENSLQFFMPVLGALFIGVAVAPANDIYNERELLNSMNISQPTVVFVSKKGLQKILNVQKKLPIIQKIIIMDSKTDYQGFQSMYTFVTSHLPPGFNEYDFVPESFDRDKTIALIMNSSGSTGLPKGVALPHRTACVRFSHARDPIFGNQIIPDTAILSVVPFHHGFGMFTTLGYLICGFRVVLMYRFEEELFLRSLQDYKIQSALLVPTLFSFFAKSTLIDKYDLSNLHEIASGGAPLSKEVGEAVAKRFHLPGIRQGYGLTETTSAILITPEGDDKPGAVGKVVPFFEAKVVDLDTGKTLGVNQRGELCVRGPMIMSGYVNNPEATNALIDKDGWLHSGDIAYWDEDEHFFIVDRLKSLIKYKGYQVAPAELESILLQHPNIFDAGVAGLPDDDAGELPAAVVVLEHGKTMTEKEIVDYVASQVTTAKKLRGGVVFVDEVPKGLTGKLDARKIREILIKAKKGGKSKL

This assay concerns the target Luciferin 4-monooxygenase (Photinus pyralis) (UniProt P08659). Briefly: inhibition of purified FLuc reporter enzyme – biochemical, luminescence, ATPLite, artefact control for luciferase-based inhibitor screens, primary screen (AID 1006). To be noted: ATPLite firefly luciferase biochemical luminescence, 10 min; at 10 µM; stronger effect = higher value.
On to `Cn1c(=NC(=O)C2CC2)sc2cc(F)cc(F)c21`, for which the inhibition was 0.6%.

As to `CCc1nnc(NC(=O)c2cccs2)s1`, the inhibition was 6.9%.

With `COc1cc(/C=N/Nc2nn3cnnc3c3ccccc23)cc(OC)c1OC`, the inhibition was 84.1% (active).

In the case of `O=C(/C=C/c1ccccc1)c1ccoc1`, the inhibition was 14%.

For the compound `Cc1ccccc1N/N=C/c1ccc(N2CCOCC2)cc1`, the inhibition is -3.5%.

As for `COc1cc(/C=N/NC(=O)c2cc(C)n(-c3ccc(F)cc3)c2C)cc(OC)c1O`, the inhibition is 5.2%.

With `COc1ccccc1C(=O)Oc1ccc(N2C(=O)CCC2=O)cc1`, the inhibition was -2.3%.

With `O=C(Cc1ccc(Cl)cc1)NCc1nc(-c2ccccc2)no1`, the inhibition was -3.2%.

In the case of `C/C(=N\Nc1ncc(Cl)cc1Cl)c1ccc(S(=O)(=O)NCc2ccco2)cc1`, the inhibition was 2%.

`CC(=O)N1CCN(CC(=O)Nc2ccc(SC(F)F)cc2)CC1`: the inhibition is -4.2%.

For the compound `CCn1nc(C)cc1C(=O)N1CCCC(C(=O)c2cccc(OC)c2)C1` (configuration not stated), the inhibition is 5.6%.

As for `COc1cccc(OCC(=O)Nc2ccccc2C(N)=O)c1`, the inhibition is 59.2% (active).

For `O=C(CSc1ccc(/C=N/NC(=O)c2cccc(F)c2)o1)Nc1ccccc1`, the inhibition was 3.7%.

Turning to `O=C(c1cccc(F)c1)N1CCN(c2ccc([N+](=O)[O-])c3cccnc23)CC1`, the inhibition was -7.7%.

Consider `COc1ccc(NC(=S)N2CCCC(CO)C2)c(OC)c1` (configuration not stated), for which the inhibition is -2.4%.

Consider `Cc1[nH]n(-c2ccccc2)c(=O)c1/C=N/NC(=O)c1ccoc1C`, for which the inhibition is 20.6%.

With `CCN(CCCNC(=O)CCn1c(=O)[nH]c2ccsc2c1=O)c1ccccc1`, the inhibition is -2.6%.

Turning to `CCOc1ccc(C(=O)Nc2nccs2)cc1[N+](=O)[O-]`, the inhibition was -1.5%.

`C/C(=N\N=C(N)N)c1ccc(Cl)cc1`: the inhibition is -7.1%.

As to `Clc1ccc2nc(CSc3ccccc3)cn2c1`, the inhibition is 51% (active).

`CCCC(=O)N=c1sc2cccc(F)c2n1C`: the inhibition was 7%.

For `CCOc1ncccc1C(=O)OCc1cn2cc(Cl)ccc2n1`, the inhibition is -4.4%.

For `Cc1noc(NS(=O)(=O)c2ccc(N/C=C/C(=O)c3ccccc3)cc2)c1C`, the inhibition is -2.7%.

Regarding `Cc1ccc2[nH]c(C(=O)O)c(NC(=O)c3ccccc3[N+](=O)[O-])c2c1`, the inhibition was -4.8%.

With `COc1ccc(/C=N/Nc2nc3ccccc3o2)cc1OC`, the inhibition was 11.5%.

For the compound `Cc1ccnc(SCC(N)=O)n1`, the inhibition was -1.6%.

On to `Cn1cc(CCC(=O)N2CCCC(C(=O)c3ccc(C(C)(C)C)cc3)C2)cn1` (configuration not stated), for which the inhibition was 1.3%.

With `COc1ccc(C2=NOC(COC(=O)c3ccc4ccccc4n3)C2)cc1` (configuration not stated), the inhibition is 3.5%.

On to `c1ccc(-c2[nH]ncc2-c2nc3ccccc3[nH]2)cc1`, for which the inhibition is -8.5%.

Turning to `S=C(c1ccc(-c2ccccc2)o1)N1CCCCC1`, the inhibition was 83.4% (active).

Regarding `COc1ccc(/C=N/NC(=O)c2ccccc2)cc1OS(=O)(=O)c1ccccc1`, the inhibition is -2.1%.

On to `CCOC(=O)CSc1nnc(-c2ccc([N+](=O)[O-])cc2)o1`, for which the inhibition is 3%.

In the case of `COc1cc(COCC(O)CN2CCN(Cc3ccc4c(c3)OCO4)CC2)cc(OC)c1OC` (configuration not stated), the inhibition is -5%.

In the case of `Cc1ccc(-c2cc(C(=O)NCc3cn(C)nc3C)c3cc(Br)ccc3n2)cc1`, the inhibition is 10.9%.

For the compound `CC1CC(C)CN(S(=O)(=O)c2ccc(C(=O)NN3CCOCC3)cc2)C1` (configuration not stated), the inhibition is 0.2%.

Consider `COc1ccc(C(=O)NC2CCN(C(=S)Nc3ccccc3)CC2)cc1`, for which the inhibition was -7.5%.

With `O=C(OC1CCOC1=O)c1ccc(-c2nc3ccccc3s2)s1` (configuration not stated), the inhibition is 91.4% (active).

Regarding `O=C(N/N=C/c1c(Cl)[nH]c2ccccc12)c1sc2ccccc2c1Cl`, the inhibition was 5%.

On to `C/C(=N\Nc1nc(Nc2ccccc2)nc(N2CCOCC2)n1)c1cccs1`, for which the inhibition was 5.5%.

For `COc1cc(/C=N/NC(=O)c2ccccc2)ccc1OS(=O)(=O)c1ccccc1`, the inhibition is -2.6%.

`CCOC(=O)c1sc(NC(=O)CSc2nc(O)c(Cc3ccccc3)c(=O)[nH]2)nc1C`: the inhibition is 72.8% (active).

Consider `O=C(NC1CCCC1)c1ccc(Br)s1`, for which the inhibition is 3.5%.

For `Cc1ccc(-c2csc(SCC(=O)Nc3cc(C)on3)n2)cc1`, the inhibition is -4.8%.

Turning to `COc1ccc(-c2cn3ccsc3n2)cc1`, the inhibition was 81.3% (active).

`O=c1oc(-c2ccco2)nc2sc3c(c12)CCCCC3`: the inhibition was 82.9% (active).

On to `CCc1cc2c(=O)c(-c3ccon3)c(N)oc2cc1OC`, for which the inhibition was 59.4% (active).

With `O=C(Nc1ccccc1)Nc1nc2ccccc2s1`, the inhibition is 52.9% (active).

On to `Cc1nc2ccc(NC(=O)C(F)(F)F)cc2o1`, for which the inhibition is -2.2%.

On to `Cn1c(-c2ccccc2)c[n+]2c1CCCCC2`, for which the inhibition was -4.6%.

Take `O=C(CCc1ccccc1)NNC(=O)c1ccc(Br)cc1`: the inhibition is -1.3%.

As to `O=C(CCCN1C(=O)/C(=C\c2ccco2)SC1=S)Nc1cccc2ccccc12`, the inhibition was -1.3%.

As for `Cc1ccnc(NC(=O)c2ccoc2C)c1`, the inhibition was 18.1%.

For `O=C(COc1cc(Cl)c(Cl)cc1Cl)NCCc1ccccn1`, the inhibition was 4.2%.

As to `COc1ccc(/C=C/C(=O)Nc2ccc(C34CC5CC(CC(O)(C5)C3)C4)cc2)cc1OC`, the inhibition was 57.2% (active).

Take `CNC(=O)c1cc2c(ccc3ccccc32)oc1=N`: the inhibition is 7.1%.

`CCC(=O)Oc1cccc(C(=O)Nc2ccc(-c3nnc(-c4ccco4)o3)cc2)c1`: the inhibition is -4.9%.

Turning to `CCOc1ccc(/C=N/NC(=O)C(C)Sc2ccccn2)cc1OCC` (configuration not stated), the inhibition is -6%.

On to `Cc1noc(C)c1COc1ccc2ccc(=O)oc2c1`, for which the inhibition was -2.2%.

Take `Cc1nnc(SC(C(=O)Nc2cc(Cl)cc(Cl)c2)c2ccccc2)[nH]c1=O` (configuration not stated): the inhibition was -3.6%.

For `CCN(CC)c1ccc([N+](=O)[O-])cc1C(=O)O`, the inhibition is -4.3%.

In the case of `Cc1cc(/C=C2/NC(=O)NC2=O)c(C)n1-c1cccnc1`, the inhibition was 56.5% (active).

`CCO[C@H]1OC(C(=O)O)=C[C@@H](C2CCCCC2)[C@@H]1CCCO`: the inhibition is -12%.

On to `COc1ccc(/C=C/CN2CCCC(C(=O)c3cc(F)ccc3F)C2)cc1` (configuration not stated), for which the inhibition is -1.7%.

For `O=c1[nH]c(CN2CCOCC2)nc2cc(Cl)ccc12`, the inhibition was -3.5%.

Consider `CCOC(=O)C1=C(CC)Nc2ccccc2N=C1N`, for which the inhibition is -6.8%.

With `CCC1C/C(=C/c2cccs2)C(=O)/C(=C/c2cccs2)C1` (configuration not stated), the inhibition was -5.8%.

`CCOC(=O)C1(Cc2ccccc2C(F)(F)F)CCN(C(=O)c2cc(C)n(C)n2)CC1`: the inhibition is -9.5%.

Take `N/C(=N\OC(=O)Cc1ccc([N+](=O)[O-])cc1)c1ccccn1`: the inhibition is 9.6%.

For the compound `O=C(CSc1ccccc1)Nc1ccc(C(=O)Nc2cccc(O)c2)cc1`, the inhibition is 1.9%.

For the compound `O=C(Nc1ccn(Cc2ccc(F)cc2)n1)c1ccncc1`, the inhibition was 0.9%.

Consider `CC(C)CCC(C)NC(=O)c1ccc2nccnc2c1` (configuration not stated), for which the inhibition was 2.8%.

With `Cc1ccc(C2=N/C(=C\c3ccc(OS(=O)(=O)c4ccc(C)cc4)cc3)C(=O)O2)cc1`, the inhibition is -8.9%.

Consider `CCOC(=O)C(C)Sc1nc2ccccc2c(=O)n1CC1CCCCC1` (configuration not stated), for which the inhibition is 1.4%.

Consider `COc1ccc(C(=O)NC(=S)Nc2ccc(N3CCCC3)cc2)cc1OC`, for which the inhibition was -14.5%.

As for `O=C(CN1CCN(S(=O)(=O)/C=C/c2ccccc2)CC1)Nc1ccc(N2CCOCC2)cc1`, the inhibition is -7.8%.

Regarding `c1ccc(CN2CCC(N=C3NN=C(c4ccc5c(c4)OCCO5)CS3)CC2)cc1`, the inhibition is -2.4%.

For `C/C(=N\OC(=O)c1ccccc1)c1c(C)nc2cc(C)ccn12`, the inhibition is -3.4%.

`CC1=C[C@H]2Cc3cc(C)cc(C)c3S(=O)(=O)[C@@H]2C=C1`: the inhibition was -5.9%.

`Cc1cc(C(=O)Cn2cnc3cc([N+](=O)[O-])ccc3c2=O)c(C)n1CC1CCCO1` (configuration not stated): the inhibition was 1.6%.

Take `CCNC(=O)CCc1nc(-c2ccc(C(C)(C)C)cc2)no1`: the inhibition is 52.3% (active).

Turning to `Cc1cc(N/N=C/c2ccccc2F)c2ccccc2n1`, the inhibition was -7.5%.

Regarding `COc1cc(SC)ccc1C(=O)NCCOc1ccccc1Cl`, the inhibition was -0.8%.

For `O=c1cc(CSc2ccc(Cl)cc2)nc(N2CCOCC2)[nH]1`, the inhibition was -3.7%.

On to `Cc1ccc(N2C(=O)C(CC(=O)Nc3cccc(F)c3)N(CCc3ccncc3)C2=O)cc1` (configuration not stated), for which the inhibition is -0.5%.

Consider `CCC(C)(C)c1ccc(OCC(=O)N(C)C)c(C(C)(C)CC)c1`, for which the inhibition is -6.6%.

On to `Cc1cccc(NC(=O)/C=C/c2ccc3c(c2)OCO3)n1`, for which the inhibition is 89.3% (active).

In the case of `NC1=NN(c2cccc(C(=O)O)c2)C(=O)C1`, the inhibition is -2.1%.

On to `Cc1ccc(N(C(=O)c2sc(C)nc2C)C(C(=O)NC(C)(C)C)c2ccncc2)cc1` (configuration not stated), for which the inhibition was -4.2%.

`Cn1c(=NC(=O)CSCC(=O)N2CCOCC2)sc2ccccc21`: the inhibition was -1.3%.

As for `Cn1c(=O)c(C(=O)Nc2ncccn2)c(O)c2ccccc21`, the inhibition was 70.3% (active).

Turning to `O=C(Nc1nnc(Cc2ccc(Cl)cc2)s1)c1cccnc1`, the inhibition is 7.5%.

Consider `C/C(=N/N1CCN(Cc2cccc3ccccc23)CC1)c1cccnc1`, for which the inhibition is -5.7%.

In the case of `O=c1c2c(nc3n1CCCCC3)sc1c(O)cccc12`, the inhibition was 60.4% (active).

For `Cc1cccc2c(=O)n3c(nc12)CCCCC3`, the inhibition is -5.2%.

As for `O=C(/C=C\NCC(=O)c1ccccc1)c1ccccc1`, the inhibition was 14.5%.

As to `COc1ccc2nc(Nc3nc4cc5c(cc4s3)OCCO5)sc2c1`, the inhibition was 11.3%.

As to `Cc1cc(/C=C2/C(=N)N3C(=NC2=O)SN=C3S(C)(=O)=O)c(C)n1-c1ccccc1`, the inhibition was 89.9% (active).

For `CC(=O)Nc1ccccc1NC(=O)c1cc(C)cc(C)c1`, the inhibition was -8.5%.

As to `Cn1c(-c2ccco2)nc2cc3ccccc3cc21`, the inhibition was 95.7% (active).

As for `O=C(Nc1cccnc1)c1noc2c1CCCCC2`, the inhibition is 57.5% (active).

For `CN(C)C=NC(=O)c1cccn1-c1ncc(C(F)(F)F)cc1Cl`, the inhibition was -1.5%.

For the compound `COc1ccc(N(CC(=O)NC2CCCC2)C(=O)CS(=O)CC(=O)Nc2ccc3c(c2)OCO3)cc1` (configuration not stated), the inhibition was -6.6%.
